Source: PubChem
Shown are actives, neighbours in structure and some others; about 4.3% of the full set was active somewhere.
AF4-AF9 inh: inhibitors of human MLL-AF4/AF9 interaction. P42568. AlphaScreen, biotin-AF4 peptide binding to FLAG-AF9. inhibition, % at 10 µM. hit rate 0.47% among 350,000;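 active = every replicate reaching a set inhibition limit, whatever the replicate mean, cut at about 25% in these data; inconclusive = mean inhibition reaches that limit but some replicates miss it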;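 note: 0% = plate neutral control median and 100% = total signal loss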
Target sequence (P42568 whole entry, looked up): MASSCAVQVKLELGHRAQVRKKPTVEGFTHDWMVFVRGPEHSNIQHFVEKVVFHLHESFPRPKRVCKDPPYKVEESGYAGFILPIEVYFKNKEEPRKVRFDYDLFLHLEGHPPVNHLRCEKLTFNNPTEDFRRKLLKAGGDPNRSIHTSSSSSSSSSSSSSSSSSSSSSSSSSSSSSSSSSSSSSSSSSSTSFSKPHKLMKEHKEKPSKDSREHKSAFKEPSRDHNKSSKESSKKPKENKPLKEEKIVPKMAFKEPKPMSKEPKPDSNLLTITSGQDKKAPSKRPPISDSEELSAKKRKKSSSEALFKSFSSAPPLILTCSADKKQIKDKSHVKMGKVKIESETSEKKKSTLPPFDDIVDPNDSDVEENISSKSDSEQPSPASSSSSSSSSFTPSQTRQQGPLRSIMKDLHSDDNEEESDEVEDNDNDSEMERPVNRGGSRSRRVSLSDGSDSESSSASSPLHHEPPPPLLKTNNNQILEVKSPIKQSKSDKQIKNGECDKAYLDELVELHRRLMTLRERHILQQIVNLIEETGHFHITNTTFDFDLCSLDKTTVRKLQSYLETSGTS
SMARCA2 act: activators of SMARCA2 function; MG213 cells, MMTV-luciferase reporter, dexamethasone, overnight; activation, % at 9.1 µM; hit rate 1% among 370,000; AID 652017; in the data active = activation above about 7.8%;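 note: 0% = vehicle wells and 100% = reference activator wells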
Wnt act: activators of Wnt/beta-catenin signaling; Wnt/beta-catenin reporter cell assay, activator, plate reader; activation, % at 9.35 µM; hit rate 1.2% among 300,000; AID 743398; in the data active = activation above about 30%, passing the limit was not always enough; inconclusive = no clear call, values can overlap the other calls;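 note: 0% = neutral control wells and 100% = positive control wells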
MITF act: activators of MITF-driven TRPM1 promoter activity in SK-MEL-5 cells. SK-MEL-5 TRPM1-promoter luciferase, 24 h; % of positive control, neutral wells = 0. activation, % at 12.5 µM. hit rate 0.75% among 300,000;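 active = mean activation of at least 80% with every replicate also reaching 80%; inconclusive = mean reaches 80% but some replicate falls short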;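 note: 0% = neutral control wells and 100% = parthenolide positive control wells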
esBAF inh: SWI/SNF esBAF complex inhibition. mouse ES cells, Bmi1-luciferase knock-in reporter, 24 h; 100% = twice the neutral-well signal. reporter increase, % at 12.5 µM. hit rate 2% among 350,000. AID 602393; in the data active = activation above about 40%; inconclusive = no clear call, values can overlap the other calls;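 note: 0% = median of the plate's neutral control wells and 100% = double that signal; a rise in the Bmi1 reporter signal indicates esBAF inhibition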
FGF22 binding: binders of recombinant human FGF22 by thermal shift. SYPRO orange fluorescence; percent of sucrose octasulfate shift, DMSO zero. activity (Tm shift, normalised), % at 9.99 µM. hit rate 1.5% among 340,000;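 active = mean Tm shift, scaled 0 neutral to 100 positive control, at about 1.3% or above, every replicate too, limit read from the data; inconclusive = no clear call, values can overlap the other calls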
SMARCA2 conf: confirmation of SMARCA2 (BRM) function activators | shares compounds with SMARCA2 act | MG213 cells, MMTV-luciferase with dexamethasone, luminescence, overnight; MG213 cells expressing E1A, Rb sequestered; DMSO wells 0%, reference activator 100% | activation, % at 9.1 µM | hit rate 30% among 3,500 | AID 652260;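 active = activation above its plate's cutoff, the mean activation of tested wells plus 3 SD, cut at about 7.9% in these data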
VP16 Luc act: GAL4-VP16 reporter activation counter-screen. hit rate 41% among 3,500. shares compounds with SMARCA2 act. HEK293 GAL4-VP16 pG5luc reporter, luciferase luminescence; scaled: DMSO wells 0%, SAHA wells 100%. activation, % at 9.1 µM;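 active = activation above the solvent-only control well mean plus 3 SD, averaged across control plates, cut at about 5.2% in these data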
* hit, by the source's call; ? = inconclusive; . = no result given; ! = not active in a repeat.

SMILES	AF4-AF9 inh	SMARCA2 act	Wnt act	MITF act	esBAF inh	FGF22 binding	SMARCA2 conf	VP16 Luc act
O=C(N[C@H]1CC[C@@H](CCn2cc(C3(O)CCCC3)nn2)O[C@H]1CO)C1CCCC1	-0.5	.	.	.	6.3	-0.2	.	.
C[C@@H]1CN([C@@H](C)CO)C(=O)c2cc(NC(=O)Nc3ccc(C(F)(F)F)cc3)ccc2O[C@@H]1CN(C)S(=O)(=O)c1ccc(F)cc1	2.6	.	.	.	-1.1	0.4	.	.
CC(C)n1cnc2cc(NC(=O)c3ccco3)ccc21	-2.2	9.6*	18.7	56.7	16.8	-0.1	13.1*	9.6*
Cc1ccc(-c2nn(-c3ccc(F)cc3)cc2C(=O)N2CCN(C3CCS(=O)(=O)C3)CC2)cc1 (stereo not drawn)	0.4	9.5*	-6.9	1.6	0.6	-0.3	4.3	1.9
O=C(c1noc2c1CCc1ccccc1-2)N1CCOCC1	.	9.3*	19.1	41.3	26.2	.	9.6*	4.8
COC(=O)c1nn(-c2ccc3c(c2)OCO3)cc1O	.	9.0*	.	44.2	.	.	13.2*	11.0*
COc1ccc(NC(=O)c2ccc([N+](=O)[O-])o2)cc1	3.9	12.4*	0.9	.	30.0	-0.2	29.2*	3.1
O=C(Nc1cccc(Cl)c1)Nc1cccc(C(=O)O)c1	1.5	13.8*	22.2	.	.	.	7.9*	4.5
COC(=O)C1=C(C)N(Cc2ccccc2C(F)(F)F)C(=NCc2cccc(C(F)(F)F)c2)NC1c1ccc(C(F)(F)F)cc1 (stereo not drawn)	.	10.2*	-1.0	.	.	0.0	-6.6	-0.3
COc1cc(CNc2ncn[nH]2)ccc1OCC(=O)NC(C)(C)C	-1.2	-2.5	0.6	-6.0	-4.9	-0.1	.	.
C[C@@H]1CN([C@H](C)CO)S(=O)(=O)c2ccc(-c3ccncc3)cc2O[C@H]1CN(C)C(=O)Nc1ccc(C(F)(F)F)cc1	-0.3	.	.	.	8.9	-0.1	.	.
Cc1nn(C)cc1/C=N/NC(=O)c1ccco1	0.4	9.1*	4.5	32.2	34.0	-0.2	7.8	2.2
CN(C)C(=O)[C@H]1[C@H](CO)[C@H]2Cn3c(ccc(C4=CCCCC4)c3=O)[C@H]2N1Cc1ccccn1	-0.9	.	.	.	-0.8	0.1	.	.
Cc1noc(C)c1NC(=O)N(C)C[C@@H]1Oc2ccc(N(C)C)cc2CC(=O)N([C@@H](C)CO)C[C@H]1C	-4.5	.	.	.	-2.8	-0.1	.	.
C[C@H](CO)N1C[C@H](C)[C@@H](CN(C)C(=O)Cc2ccccn2)Oc2ncc(/C=C/c3ccccc3)cc2C1=O	2.6	.	.	.	-1.8	0.6	.	.
Cc1noc(NS(=O)(=O)c2ccc(N/C=C\C(=O)c3ccc(F)cc3)cc2)c1C	0.4	10.4*	-0.6	3.9	.	1.3	4.5	1.0
CN(C)c1ccc(CNn2cnnc2SCc2ccccc2F)cc1	8.1	10.1*	5.1	18.1	19.8	-0.1	2.0	3.0
O=C(O)C[C@H]1C[C@H]2c3cc(NS(=O)(=O)c4ccccc4)ccc3O[C@H]2[C@H](CO)O1	-1.2	.	.	.	.	.	.	.
CC(=O)NCCN=Cc1sc2ccccc2c1O	.	-2.8	17.8	-1.7	13.6	.	.	.
C[C@H]1CN([C@@H](C)CO)C(=O)Cc2cc(NC(=O)CCCCCC(=O)Nc3ccccc3N)ccc2O[C@H]1CN(C)S(=O)(=O)c1cccs1	.	.	.	.	-5.4	0.1	.	.
Brc1ccc(-c2nnc(-c3ccccc3Br)o2)cc1	.	8.4*	.	72.0	2.4	.	5.8	12.6*
CC1CCc2c(sc(NC(=O)COC(=O)C3CCCO3)c2C#N)C1 (stereo not drawn)	-1.5	-2.8	1.9	20.4	.	0.1	.	.
Cc1cc(C)c2c(N)c(-c3nc4ccccc4[nH]3)sc2n1	.	9.2*	.	15.4	.	.	8.7*	10.2*
Cc1ccc2nc(-c3ccc(Cl)cc3)c(Cc3cccc(F)c3)n2c1	3.9	0.7	9.9	.	.	-0.2	.	.
Cc1ccc(-c2nnc(NC(=O)c3ccco3)s2)cc1	-0.9	9.2*	0.0	57.3	-28.5	-0.3	12.7*	12.1*
CC(C)(C)c1ccc(-c2nc(-c3ccncc3)no2)cc1	1.8	-1.6	-2.6	2.4	-25.6	0.1	.	.
CC(=O)Nc1cccc(-c2cccc3nccn23)c1	-2.6	10.8*	-0.9	.	17.4	0.0	8.9*	7.7*
